This is a sample that favours compounds with a hit; in the whole collection about 2.8% have one here.
SENP6 block: blocks the human protease SENP6; Q9GZR1; Recombinant SENP6 catalytic domain, aminoluciferin luminescence; inhibition, % at 10 µM; 330,000 compounds, 1.8% hits; AID 2599;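 active = inhibition above about 50% at the single tested dose, limit read from the data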;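 note: plate controls were DMSO wells with enzyme for no effect and DMSO wells lacking enzyme for full effect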
HSP90 inh: blocks HSP90-mediated luciferase refolding in reticulocyte lysate | 290,000 compounds, 0.91% hits | Rabbit reticulocyte lysate, luciferase refolding luminescence, 3 h | inhibition, % at 5.6 µM;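 active = inhibition above the screen-wide mean plus 3 SD, computed separately per campaign, cut at about 16% in these data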;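 note: 0% = DMSO wells and 100% = 60 µM geldanamycin wells; inhibitors lower the luminescence because luciferase stays unfolded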
SENP7 inh: inhibitors of human SENP7 protease | AID 434973 | Q9BQF6 | inhibition, % at 5 µM | recombinant SENP7, Z-RLRGG-aminoluciferin luminescence, 40 min | 330,000 compounds, 1.5% hits;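 active = inhibition above about 50% at the single test dose, limit read from the data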;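 note: plate controls were DMSO with enzyme for no effect and no enzyme buffer wells for full effect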
Target sequence (Q9BQF6 706-1050 limits assumed): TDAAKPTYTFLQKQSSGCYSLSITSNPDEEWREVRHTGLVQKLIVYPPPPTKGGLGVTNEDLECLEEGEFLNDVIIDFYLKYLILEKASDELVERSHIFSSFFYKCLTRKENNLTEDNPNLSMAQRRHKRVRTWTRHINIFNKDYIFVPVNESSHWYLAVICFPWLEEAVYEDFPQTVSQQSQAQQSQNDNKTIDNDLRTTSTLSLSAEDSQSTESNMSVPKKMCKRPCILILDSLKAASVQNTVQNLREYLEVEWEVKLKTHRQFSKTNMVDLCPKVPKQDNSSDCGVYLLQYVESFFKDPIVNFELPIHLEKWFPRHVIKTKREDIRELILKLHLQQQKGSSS
SENP8 block-1: SENP8 protease inhibition | inhibition, % at 10 µM | purified SENP8, Z-RLRGG-aminoluciferin cleavage, luminescence | AID 2540 | 330,000 compounds, 1.2% hits; in the data active = inhibition above about 50%
Target sequence (Q96LD8 whole entry, looked up): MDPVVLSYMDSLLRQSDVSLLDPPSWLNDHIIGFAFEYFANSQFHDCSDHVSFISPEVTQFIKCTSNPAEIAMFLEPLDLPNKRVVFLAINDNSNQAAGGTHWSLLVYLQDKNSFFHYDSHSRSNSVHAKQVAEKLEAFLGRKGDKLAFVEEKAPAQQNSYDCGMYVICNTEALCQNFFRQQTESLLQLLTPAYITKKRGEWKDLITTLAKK
Platelet DG rel: platelet dense granule release activity. 300,000 compounds, 0.22% hits. AID 1663. inhibition, %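 (compounds screened at 7.5 µM in platelet-rich plasma)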. human platelet-rich plasma, SFLLRN dense granule ATP release, luminescence;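 active = mean replicate score, as percent of positive control, at or above 50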
SENP8 block-2: blocks human SENP8 cleavage of Nedd8 substrate. Q96LD8. recombinant SENP8, Nedd8 substrate fluorescence. inhibition, % at 20 µM. 360,000 compounds, 0.64% hits; in the data active = inhibition mostly above about 40%, no sharp cut-off; inactive = mostly below about 27%
HSP90 inh confirm: HSP90 inhibition, confirmation assay. inhibition, % at 5.9 µM. 2,300 compounds, 64% hits. AID 1846. shares compounds with HSP90 inh. rabbit reticulocyte lysate, luciferase refolding luminescence, 3 h; in the data active = inhibition above about 18%;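 note: 0% = vehicle wells and 100% = reference inhibitor wells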
luciferase ctr: firefly luciferase inhibition, HSP90 counter-screen. shares compounds with HSP90 inh. purified native firefly luciferase, luminescence. inhibition, % at 5.9 µM. 2,300 compounds, 48% hits;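 active = inhibition above the mean inhibition of all tested sample wells plus 3 SD, cut at about 10% in these data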;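 note: 0% = DMSO with luciferase and 100% = wells lacking luciferase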
The depositor's hits bear a star; ? = inconclusive; nt = no result shown.

SMILES	SENP6 block	HSP90 inh	SENP7 inh	SENP8 block-1	Platelet DG rel	SENP8 block-2	HSP90 inh confirm	luciferase ctr
O=C1C=C(N2CCOCC2)c2cccc3cccc1c23	nt	nt	nt	nt	nt	18.7	nt	nt
Cc1ccc(NC(=O)Nc2ccc3c(c2)CCC3)cc1	4.8	-2.7	-4.0	6.7	34.5	1.4	nt	nt
COc1cc(/C=C(\C#N)c2nc3ccccc3s2)cc([N+](=O)[O-])c1O	23.6	3.1	6.7	19.8	-5.8	26.4	nt	nt
N/C(=N\NC(=O)Nc1ccccc1)c1ccccn1	-16.6	31.7*	-7.7	-8.1	-0.9	31.9	8.6	-1.4
Clc1ccc2oc(-c3cccnc3)nc2c1	24.2	1.1	6.0	-9.9	-2.3	-22.0	nt	nt
O=C(NCC(=O)N1CCN(c2ccccc2O)CC1)c1ccc(Br)o1	-6.4	nt	-9.9	-5.0	0.4	17.7	nt	nt
O=C(CC1C(=O)NCCN1Cc1cccc(F)c1)NCCCCCN1CCOCC1 (stereo unspecified)	-5.1	-5.3	-2.1	6.5	-1.5	-27.6	nt	nt
O=C(Nc1c(-c2ccccc2)[nH][nH]c1=O)c1cccs1	nt	nt	nt	nt	nt	21.4	nt	nt
CCOC(=O)C(CC)n1cnc2c(nnn2-c2ccc(F)cc2)c1=O (stereo unspecified)	-22.7	-1.0	9.1	-6.4	?	10.2	nt	nt
Cc1nc(N)sc1-c1csc(N(C)c2ccc(O)cc2)n1	6.0	27.3*	-3.9	-9.5	2.1	17.4	-10.5	-21.4
COc1ccc(N(/N=C2\Sc3ccccc3C2=O)C(C)=O)cc1	nt	19.6*	nt	nt	-0.2	51.6*	73.1*	-18.9
CCCC(=O)N1CCC1(C)C(=O)NS(=O)(=O)c1cccs1 (stereo unspecified)	nt	nt	nt	nt	nt	-1.2	nt	nt
CCCNC(=O)CSCc1nc(-c2ccc(SC)cc2)oc1C	-17.6	3.4	-6.0	-6.6	0.5	-86.6	nt	nt
Cc1cccc(-n2ncc3c(N4CCC5(CC4)OCCO5)ncnc32)c1	-14.3	nt	-18.3	-13.3	7.0	7.9	nt	nt
C=CC[C@@H](CC(=O)NCCO)C(=O)NC[C@H](OC(=O)[C@@H](CC=C)Cc1ccc(F)cc1)c1ccccc1	3.9	nt	3.5	2.2	nt	7.1	nt	nt
COC(=O)c1ccc(COc2ccc(C(C)(C)C)cc2)o1	-9.7	29.4*	-2.2	-7.5	-1.4	20.4	34.6*	-19.5
CCc1ccc(S(=O)(=O)/N=C2\C=C(Nc3ccc(C(=O)O)cc3)C(=O)c3ccccc32)cc1	91.8*	93.0*	63.0*	93.9*	16.7	44.4*	95.7*	-3.3
O=[N+]([O-])c1ccccc1NC(=S)N/N=C/c1ccc(O)c(O)c1	7.5	43.2*	13.3	17.0	3.9	5.2	1.7	-20.8
COc1ccc(-c2nc3ccc(C)cn3c2NCc2ccc3c(c2)OCO3)cc1	-1.6	0.6	-4.4	-11.7	0.3	-351.3	nt	nt
COCCn1c(C)cc(C2=NNC(=Nc3ccccc3F)SC2)c1C	8.0	77.3*	3.3	5.6	8.3	1.6	62.2*	55.4*
O=C(/C=C/Sc1ccc(C(F)(F)F)cn1)c1ccccc1	9.4	2.6	23.0	-15.5	-2.4	-0.5	nt	nt
Nc1ccc(CCn2ccnc2)cc1	-8.4	0.0	0.6	7.6	0.5	-7.6	nt	nt
CNC(=O)CSc1nc2cccnc2n1-c1ccc(F)cc1	3.6	-0.3	-1.1	-6.2	-4.9	10.2	nt	nt
CCC(C)c1ccc(OCc2ccc(C(=O)OC)o2)cc1 (stereo unspecified)	26.7	25.6*	-3.4	26.4	7.9	-4.7	65.0*	-22.4
S=C(NCc1cccnc1)c1ccccc1	17.8	19.2*	-1.6	6.5	-6.0	10.1	0.2	-2.3
SMILES	SENP6 block	HSP90 inh	SENP7 inh	SENP8 block-1	Platelet DG rel	SENP8 block-2	HSP90 inh confirm	luciferase ctr
Cc1cc(-c2csc(NC(=O)c3ccc(S(=O)(=O)N(C)C)cc3)n2)c(C)n1-c1ccccc1	-10.4	21.6*	2.9	-4.4	1.5	7.3	40.9*	-1.6
CCn1c(=O)c(=O)[nH]c2cc(C(=O)NCc3ccc(F)cc3)ccc21	-2.1	0.2	2.5	10.1	4.8	-106.7	nt	nt
CCOC(=O)C1CCN(C(=O)c2ccccc2NS(=O)(=O)c2ccc(C)cc2)CC1	4.6	0.8	5.4	3.6	-1.0	19.1	nt	nt
COC(=O)c1ccc2nc(NC(=O)C(C)(C)C)sc2c1	22.7	66.8*	22.5	3.3	-1.5	0.6	77.8*	73.5*
COc1ccc(-c2coc3cc(OC)ccc3c2=O)cc1	nt	nt	nt	nt	nt	-49.3	nt	nt
O=C(CSc1nnc2ccc(-c3ccncc3)nn12)c1cccs1	10.6	65.8*	-5.5	-5.7	21.1	-11.2	-5.9	-11.6
Cc1ccc2c(c1)C(c1ccccc1)N(C(=O)c1c(F)cccc1Cl)CC(=O)N2 (stereo unspecified)	5.1	17.3*	-8.5	-9.4	1.2	12.3	3.6	-4.0
O=C(Cc1cccs1)N/N=C/C=C/c1ccco1	-1.7	-0.2	0.8	-4.3	-9.9	4.1	nt	nt
CC1(C)Cc2c(cnn2-c2ccccc2)C(NC(=O)CCN2CCCC2=O)C1 (stereo unspecified)	18.5	-7.2	4.8	1.1	0.0	1.8	nt	nt
C[C@@H](C(=O)OCC(=O)c1ccc(F)c(F)c1)N1C(=O)C2CCCCC2C1=O (stereo partly specified)	-17.4	nt	-11.6	-7.2	nt	10.7	nt	nt
O=C(NCCc1cccc(Cl)c1)c1ccc2c(c1)OCO2	15.0	19.6*	27.2	3.7	37.7	-7.2	40.3*	29.2*
Cc1ccc2oc(-c3ccc(NC(=O)CC(C)C)cc3)nc2c1	-25.1	-1.8	-0.8	-3.5	5.2	-302.3	nt	nt
Cn1ccnc1SCc1cn2cc(Br)ccc2n1	0.8	17.8*	6.3	-8.2	-4.3	12.7	39.8*	34.0*
Cc1ccc(C(=O)NCC(=O)OCC(=O)NC(C)C2CC3CCC2C3)cc1 (stereo unspecified)	-17.9	nt	-12.7	-18.3	nt	3.3	nt	nt
Cc1ccc(C(=O)NCC(=O)OCC(=O)c2cc(C)n(Cc3ccco3)c2C)cc1	-4.2	4.8	-1.1	11.1	-2.3	7.8	nt	nt
Cc1ccc(-c2cnn3c(N4CCOCC4)cc(C)nc23)cc1	42.4	39.7*	32.1	29.2	-6.1	-314.8	47.7*	53.5*
Cn1nccc1C(=O)Nc1ccc(OC(=O)c2ccnn2C)cc1	-27.9	0.6	-4.2	-8.9	9.7	10.0	nt	nt
COc1ccc(C(=O)Nn2c(SCC(=O)c3ccc(Cl)cc3)nc3ccccc3c2=O)cc1	7.0	77.2*	4.9	6.4	3.5	0.0	52.7*	45.6*
CCOc1ccc(C(=O)C(CCC(CN(C)C)C(=O)c2ccc(OCC)cc2)CN(C)C)cc1 (stereo unspecified)	nt	-0.2	nt	nt	-1.0	11.4	nt	nt
CCOc1ccc2c(c1)c(N=Nc1cccc(C(=O)O)c1)c(O)n2C	35.0	27.2*	2.3	22.0	5.8	20.4	30.1*	5.7
Cc1c(/C(O)=C2/C(=O)C(=O)N(Cc3cccnc3)C2c2ccccn2)cnn1-c1ccccc1 (stereo unspecified)	-5.9	75.4*	7.8	-6.2	5.9	-18.1	23.9*	30.1*
Cc1cccc(NCc2cc(Cl)cc(Cl)c2O)n1	-3.7	17.5*	4.3	-0.3	0.3	4.8	-2.3	-3.6
CCOc1ccc(-c2nc(CSCC(=O)N3CCN(C(=O)c4ccco4)CC3)c(C)o2)cc1	-12.1	37.2*	-6.6	-5.2	3.9	11.0	46.0*	-5.0
CN(C)c1ccc(CNCCC(Cc2ccccc2)c2ccco2)cc1 (stereo unspecified)	-7.1	18.5*	4.3	3.6	-7.8	14.3	5.0	-2.1
CC(=O)CC(=O)Nc1nc(C)cc(C)n1	3.8	27.1*	0.2	4.6	-4.5	4.7	-1.1	-3.5

Source: PubChem (several laboratories)
